Values joined by “and” are separate entries in the source; they are usually repeats but may differ in a detail not shown here. Equal values may be shown once. A number with no mark means an inactive call. Inconclusive results are not listed. Active and inactive are the calls of the source. Unless noted, the call rests on the fitted dose curve; in most records, active means well fitted inhibition curve with a large enough effect; inconclusive means small, poorly fitted or top-dose-only effect; inactive means flat fitted curve, though single readings scatter.
Tests used:
[1] = Drug repurposing screens with cells derived from glioblastoma tumor samples (AID 1345199); settings: GBM patient neurospheres viability, ATP luminescence, 48 h; further: nearly all actives have a fitted effect of over 40% in size; further: potency means the concentration at half of the fitted maximal effect; on activity, negative = cell killing: on the % scale 0 is the no-effect control and ±100 the full control effect
In short: (§1)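 Four patient lines of CD133+ GBM neurospheres were screened at several concentrations; hits were retested in those lines plus three slower-growing GBM lines, using 48-hour treatment and ATP-based viability.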

[2] = tested on: astro; assay: as above; settings: viability, ATP luminescence, 48 h; series mostly up to 45.9 µM
In short: as §1

[3] = target: Nuclear receptor subfamily 1 group I member 2 (Rattus norvegicus) (UniProt Q9R1A7); assay: qHTS assay for small molecule activators of the rat pregnane X receptor (rPXR) signaling pathway (AID 651751; call rule not given here; further: 0% is about no effect); settings: rPXR reporter cells, luciferase (One-Glo), 24 h
[4] = qHTS assay for small molecule activators of the human pregnane X receptor (PXR) signaling pathway (AID 720659; call rule not given here; further: 0% is about no effect); settings: DPX-2 HepG2 CYP3A4-luciferase, 24 h; series mostly up to 92.3 µM
[5] = at 45.9 µM (top of the series), tumour line B
[6] = at 45.9 µM (top of the series), tumour line D
[7] = at 46 µM (top of the series), tumour line A
[8] = at 46.1 µM (top of the series), tumour line C
[9] = at 20 µM (top of the series), tumour line C
[10] = at 21.2 µM (top of the series), tumour line B
[11] = at 21.2 µM (top of the series), tumour line D
[12] = at 21.3 µM (top of the series), tumour line A

Nuclear receptor subfamily 1 group I member 2 (Rattus norvegicus), sequence (Q9R1A7 whole entry, looked up): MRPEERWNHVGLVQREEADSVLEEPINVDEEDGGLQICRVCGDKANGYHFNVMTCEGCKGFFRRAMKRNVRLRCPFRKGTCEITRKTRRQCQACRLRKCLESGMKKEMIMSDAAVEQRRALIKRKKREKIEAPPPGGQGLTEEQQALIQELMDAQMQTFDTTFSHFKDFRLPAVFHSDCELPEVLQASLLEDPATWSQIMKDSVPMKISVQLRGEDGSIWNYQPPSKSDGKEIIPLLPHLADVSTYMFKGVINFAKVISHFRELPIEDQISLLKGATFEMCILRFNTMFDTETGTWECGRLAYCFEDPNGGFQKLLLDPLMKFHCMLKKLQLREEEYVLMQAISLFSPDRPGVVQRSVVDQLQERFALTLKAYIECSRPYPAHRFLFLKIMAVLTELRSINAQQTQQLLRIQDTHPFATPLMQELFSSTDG

CCCCCc1ccc(C)cc1O
activity, negative = cell killing [1, 5]: -7.13% | activity, negative = cell killing [1, 6]: 3.04% | activity, negative = cell killing [1, 7]: -24.1% | activity, negative = cell killing [1, 8]: -11.1% | Potency [2]: inactive

Cc1c(O)c(=O)ccn1C
activity, negative = cell killing [1, 5]: -9.32% | activity, negative = cell killing [1, 6]: -8.06% | activity, negative = cell killing [1, 7]: -29.8% | activity, negative = cell killing [1, 8]: -25.3% | Potency [2]: inactive

CC(C)(CO)[C@@H](O)C(=O)NCCC(=O)NCCSSCCNC(=O)CCNC(=O)[C@H](O)C(C)(C)CO
activity, negative = cell killing [1, 5]: -16.4% | activity, negative = cell killing [1, 6]: -15.1% | activity, negative = cell killing [1, 7]: -16.6% | activity, negative = cell killing [1, 8]: -15.9% | Potency [2]: inactive

CCCOc1cc(N)ccc1C(=O)OCCN(CC)CC
activity, negative = cell killing [1, 9]: 3.99% | activity, negative = cell killing [1, 10]: -3.15% | activity, negative = cell killing [1, 11]: -24.1% | activity, negative = cell killing [1, 12]: 3.16% | Potency [2]: inactive

CC1CS(=O)(=O)CCN1/N=C/c1ccc([N+](=O)[O-])o1 (configuration not stated)
activity, negative = cell killing [1, 9]: -27.2% | activity, negative = cell killing [1, 10]: -10% | activity, negative = cell killing [1, 11]: -29.2% | activity, negative = cell killing [1, 12]: -23%

CC(=O)Nc1c(I)c(C(=O)N[C@H]2C(O)O[C@H](CO)[C@@H](O)[C@@H]2O)c(I)c(N(C)C(C)=O)c1I (some centres not stated)
activity, negative = cell killing [1, 9]: -5.11% | activity, negative = cell killing [1, 10]: -5.7% | activity, negative = cell killing [1, 11]: -16.2% | activity, negative = cell killing [1, 12]: -16.4%

O=C(OC[C@H]1O[C@@H](OC(=O)c2cc(O)c(O)c(OC(=O)c3cc(O)c(O)c(O)c3)c2)[C@H](OC(=O)c2cc(O)c(O)c(OC(=O)c3cc(O)c(O)c(O)c3)c2)[C@@H](OC(=O)c2cc(O)c(O)c(OC(=O)c3cc(O)c(O)c(O)c3)c2)[C@@H]1OC(=O)c1cc(O)c(O)c(OC(=O)c2cc(O)c(O)c(O)c2)c1)c1cc(O)c(O)c(OC(=O)c2cc(O)c(O)c(O)c2)c1
Potency ([1]; tumour line A): 15.8 µM (active) | Potency ([1]; tumour line B): 22.4 µM (active) | Potency ([1]; tumour line D): 17.8 µM (active)

CC(C)CCCCCCc1ccc(O)cc1
Potency ([1]; tumour line A): 22.4 µM (active)

O=C(O)/C=C/C(=O)Nc1ccc(S(=O)(=O)Nc2nccs2)cc1
activity, negative = cell killing [1, 5]: -4.39% | activity, negative = cell killing [1, 6]: -8.87% | activity, negative = cell killing [1, 8]: -5.24% | Potency [2]: inactive

CC1CCCC(C)N1NC(=O)c1ccc(Cl)c(S(N)(=O)=O)c1 (configuration not stated)
activity, negative = cell killing [1, 9]: -19.6% | activity, negative = cell killing [1, 10]: -10.8% | activity, negative = cell killing [1, 11]: -17.6% | Potency [2]: inactive

Nc1ncnc2c1ncn2[C@H]1CC[C@@H](CO)O1
activity, negative = cell killing [1, 5]: -7.29% | activity, negative = cell killing [1, 6]: -3.43% | activity, negative = cell killing [1, 7]: -28.3% | activity, negative = cell killing [1, 8]: -20.8% | Potency [2]: inactive | max response [3]: -2.84% and -0.199% | outcome [4]: inactive
